According to PubChem BioAssay AID449768 (Vanderbilt High Throughput Screening Facility, 2010):
Out of some 110,000 compounds screened, about 1,400 (1.3%) were called active.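 How the source made its calls: active means Z score or B-score, a plate-position-corrected score, falls beyond the plate's 99.7% confidence bounds, in either direction; inactive means both scores lie inside the 99.7% bounds.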 The sample as a whole holds a higher share of actives than the screen did.

biological target: Sodium-dependent dopamine transporter (Homo sapiens) (UniProt Q01959); assay: modulators of human DAT uptake with cocaine – cell-based, LLC-PK1 hDAT, [14C]-dopamine uptake, MLSMR, cocaine antagonist project, primary screen (AID 449768); conditions: LLC-PK1 hDAT cells, [14C]-dopamine uptake with cocaine IC80; at 10 µM; actives deviate in either direction;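 further: scored against the spread of the other compound wells on the same plate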
Sequence (Q01959 whole entry, looked up): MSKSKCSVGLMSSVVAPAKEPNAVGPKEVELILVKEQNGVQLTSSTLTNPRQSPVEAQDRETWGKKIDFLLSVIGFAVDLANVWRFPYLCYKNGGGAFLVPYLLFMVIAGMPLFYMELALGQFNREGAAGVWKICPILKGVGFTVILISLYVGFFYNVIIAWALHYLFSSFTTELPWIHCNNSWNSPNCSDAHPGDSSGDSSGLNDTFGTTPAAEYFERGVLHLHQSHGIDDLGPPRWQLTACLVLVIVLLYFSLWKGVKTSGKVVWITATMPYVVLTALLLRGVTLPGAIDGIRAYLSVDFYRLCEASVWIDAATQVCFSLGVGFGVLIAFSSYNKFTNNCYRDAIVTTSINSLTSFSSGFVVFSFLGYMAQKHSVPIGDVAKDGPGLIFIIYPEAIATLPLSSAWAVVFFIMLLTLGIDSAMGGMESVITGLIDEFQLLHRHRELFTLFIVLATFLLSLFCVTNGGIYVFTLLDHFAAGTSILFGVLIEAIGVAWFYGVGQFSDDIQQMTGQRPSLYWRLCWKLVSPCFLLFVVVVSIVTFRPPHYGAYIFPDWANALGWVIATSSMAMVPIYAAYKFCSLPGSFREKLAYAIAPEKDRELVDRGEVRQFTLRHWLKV

**Q.** For `C#CCOCCOCCOCCNc1nc(N2CCN(C(=O)[C@H](CCC(=O)O)n3cc(C(N)CO)nn3)CC2)nc(N2CCN(C(=O)[C@H](Cc3ccc(O)cc3)n3cc(C(N)[C@H](C)CC)nn3)CC2)n1` (stereo partly drawn), which B-score is on record?
**A.** -0.199 (inactive)

**Q.** With `CC(=O)c1ccc(NC(=O)N[C@@H](Cc2ccccc2)C(=O)O)cc1` as the molecule, how does the B-score read?
**A.** 3.14 (active)

**Q.** Which B-score does the source give for `COc1ccc2c(c1)CCNC2Cc1ccc(OC)c(O)c1` (stereo not drawn) here?
**A.** -0.654 (inactive)

**Q.** With `C#CCNC(=O)[C@H](Cc1ccc(C(=O)c2ccccc2)cc1)NC(=O)OC(C)(C)C` as the molecule, how does the B-score read?
**A.** -0.105 (inactive)

**Q.** How did the B-score turn out when `CCOC(=O)c1ccccc1NC(=O)c1c(N)n(C)c(=O)[nH]c1=O` was run?
**A.** -0.18 (inactive)

**Q.** How did the B-score turn out when `COc1ccc(-c2[nH]nc(-c3ccccc3)c2-c2nc3ccccc3[nH]2)cc1` was run?
**A.** -7.37 (active)

**Q.** How did the B-score turn out when `CC(=O)Nc1ccc(NC(=O)c2sc3nc4c(c(-c5ccc(C)cc5)c3c2N)CCC4)cc1` was run?
**A.** -0.372 (inactive)

**Q.** Which B-score does the source give for `Cc1ccc(/C=N/NC(=O)c2sccc2OCc2ccc(F)cc2)cc1` here?
**A.** -0.168 (inactive)

**Q.** How did the B-score turn out when `CC(N)C12CC3CC(CC(O)(C3)C1)C2` (stereo not drawn) was run?
**A.** -0.549 (inactive)

**Q.** For `CC(=O)N[C@H]1[C@H]([C@H](O)[C@H](O)CO)OC(C(=O)O)=C[C@@H]1O`, which B-score is on record?
**A.** 0.169 (inactive)

**Q.** Which B-score does the source give for `CC[C@H](C)[C@@H](C(=O)N1CCNCC1)n1cc([C@@H](N)Cc2ccc(O)cc2)nn1` here?
**A.** 0.00778 (inactive)

**Q.** For `CCc1ccc(NC(=O)CSc2nc3ccccc3c(=O)n2CCN2CCOCC2)cc1`, which B-score is on record?
**A.** 0.477 (inactive)

**Q.** Which B-score does the source give for `CCOC(=O)c1[nH]c2ccc(OC)cc2c1NC(=O)N1CCOCC1` here?
**A.** 2.03 (inactive)

**Q.** `Cc1ccc(-n2c(C)cc(/C=C(\C#N)C(=O)NCC3CCCO3)c2C)cc1` (stereo not drawn) was tested. Which B-score did it give?
**A.** 3.1 (active)

**Q.** `O=C(Nc1ccc(S(=O)(=O)N2CCc3ccccc3C2)cc1)c1ccccc1` was tested. Which B-score did it give?
**A.** -0.732 (inactive)

**Q.** How did the B-score turn out when `O=C(NC(Nc1nc2ccc([N+](=O)[O-])cc2s1)(C(F)(F)F)C(F)(F)F)c1ccccc1` was run?
**A.** -6.22 (active)

**Q.** How did the B-score turn out when `c1ccc2[nH]c(-c3nc4ccccc4[nH]3)nc2c1` was run?
**A.** 0.0135 (inactive)

**Q.** `Cc1ccc(N2CCN(S(=O)(=O)c3ccc(F)cc3)CC2)c(C)c1` was tested. Which B-score did it give?
**A.** 0.000185 (inactive)

**Q.** `Cc1ccc(S(=O)(=O)N2CCC(C(=O)NCC3CCCO3)CC2)cc1` (stereo not drawn) was tested. Which B-score did it give?
**A.** -0.801 (inactive)

**Q.** With `Cc1cc(C)n(-c2nnc(C)n2NC(=O)c2cccc(Cl)c2)n1` as the molecule, how does the B-score read?
**A.** -8.7 (active)

**Q.** For `Cc1cc(C)cc(OCC(=O)Nc2nc3ccc([N+](=O)[O-])cc3s2)c1`, which B-score is on record?
**A.** 0.303 (inactive)

**Q.** Which B-score does the source give for `Cc1nc(SCC(=O)Nc2cc(C)on2)c2c(C)c(C)sc2n1` here?
**A.** 0.457 (inactive)

**Q.** Which B-score does the source give for `O=C(CCCN1C(=O)c2cccc3cccc(c23)C1=O)N1CCN(Cc2ccc3c(c2)OCO3)CC1` here?
**A.** 3.8 (active)

**Q.** With `NC(=O)[C@H]1CC2(CC(c3cccc(NC(=O)[C@H]4CCC(=O)N4)c3)=NO2)CN1C(=O)c1ccccc1C(=O)c1ccccc1` (stereo partly drawn) as the molecule, how does the B-score read?
**A.** -0.797 (inactive)

**Q.** `COC(C[C@H](O)CC(=O)[C@@H](C)OCc1ccccc1)OC` was tested. Which B-score did it give?
**A.** -0.99 (inactive)

**Q.** How did the B-score turn out when `Cc1ccc2nc(NC(=O)C3CCN(S(=O)(=O)c4ccc5c(c4)oc(=O)n5C)CC3)sc2c1` was run?
**A.** -0.00508 (inactive)

**Q.** How did the B-score turn out when `COC(C[C@@H]1O[C@@H]1C(=O)[C@H](C)OCc1ccccc1)OC` was run?
**A.** -1.33 (inactive)

**Q.** How did the B-score turn out when `CCC(=O)NCCc1nc2ccccc2n1CC` was run?
**A.** -0.73 (inactive)

**Q.** With `Cc1nc(-c2ccc(Cl)cc2)sc1C1(C)CC(c2ccccc2F)=NO1` (stereo not drawn) as the molecule, how does the B-score read?
**A.** -0.519 (inactive)

**Q.** `Cc1ccc(Cc2c(C)nc3nc(SCC(=O)NCCN4CCOCC4)nn3c2C)cc1` was tested. Which B-score did it give?
**A.** 2.86 (active)

**Q.** Which B-score does the source give for `COc1ccc(CCNC(=O)CCCCn2c(=O)[nH]c3ccccc3c2=O)cc1OC` here?
**A.** 0.579 (inactive)

**Q.** For `CCOC(=O)c1sc(N(Cc2ccccc2)C(=O)CN2C(=O)CN(C)C2=O)nc1C`, which B-score is on record?
**A.** 4.19 (active)

**Q.** Which B-score does the source give for `Cc1nc(C(=O)Nc2ccc(Cl)cc2)sc1C1(C)CC(c2ccccc2)=NO1` (stereo not drawn) here?
**A.** 0.677 (inactive)

**Q.** For `Cn1ccnc1-c1nnn(-c2ccc(F)cc2)n1`, which B-score is on record?
**A.** -0.732 (inactive)

**Q.** Which B-score does the source give for `COC(C[C@@H](O)C[C@H](O)[C@H](C)OCc1ccccc1)OC` here?
**A.** 0.0993 (inactive)

**Q.** Which B-score does the source give for `CCOC(=O)c1ccc(N2C(=O)CC(N(C)Cc3ccccc3)C2=O)cc1` (stereo not drawn) here?
**A.** -0.402 (inactive)

**Q.** `Cc1ccc(-c2noc(-c3ccccc3C(=O)NCC3CCCO3)n2)cc1` (stereo not drawn) was tested. Which B-score did it give?
**A.** -0.191 (inactive)

**Q.** Which B-score does the source give for `C=CCNC(=O)c1ccc2c3n(nc2c1)-c1ccc(C)cc1CO3` here?
**A.** -0.154 (inactive)

**Q.** `COc1ccc(CN2CC[C@H]3C=CC[C@@H](C(=O)N4CCOCC4)[C@H]3C2=O)cc1OC` was tested. Which B-score did it give?
**A.** 0.696 (inactive)

**Q.** With `O=C(NCc1ccccc1)C1=C[C@@H](c2ccccc2)C[C@@H](OCCCCO)O1` as the molecule, how does the B-score read?
**A.** 0.736 (inactive)

**Q.** How did the B-score turn out when `CC(=O)NC(Cc1ccc(F)cc1)C(=O)O` (stereo not drawn) was run?
**A.** -0.111 (inactive)

**Q.** `CCOC(=O)c1cc2ccccc2nc1C` was tested. Which B-score did it give?
**A.** 0.593 (inactive)

**Q.** `NC1=NC[C@@H](Cc2ccc(O)cc2)N1CC1CCCCC1` was tested. Which B-score did it give?
**A.** 0.203 (inactive)

**Q.** `CCC(C)[C@@H](C(=O)N1CCNCC1)n1cc(CCCCN)nn1` (stereo partly drawn) was tested. Which B-score did it give?
**A.** -0.575 (inactive)

**Q.** For `CC/C=C/C(=O)N1CC2(CC(c3cccc(NC(=O)CC)c3)=NO2)C[C@H]1C(N)=O` (stereo partly drawn), which B-score is on record?
**A.** 0.271 (inactive)

**Q.** Which B-score does the source give for `Cc1cc(C)cc(N(C(C)C(=O)Nc2c(C)n(C)n(-c3ccccc3)c2=O)S(C)(=O)=O)c1` (stereo not drawn) here?
**A.** -0.551 (inactive)

**Q.** How did the B-score turn out when `Cc1noc(C)c1CSCC(=O)Nc1nc2ccc(Oc3ccccc3)cc2s1` was run?
**A.** 3.18 (active)

**Q.** For `C[C@]1(C(=O)NCCc2c[nH]c3ccccc23)C=C[C@@H](Cc2ccccc2)N1C(=O)c1ccccc1`, which B-score is on record?
**A.** 2.48 (active)

**Q.** For `COC(=O)c1ccc(NC(=O)C23CC4CC(C2)CC(n2cnc(Cl)n2)(C4)C3)cc1`, which B-score is on record?
**A.** -1.17 (inactive)

**Q.** How did the B-score turn out when `O=C(CCNS(=O)(=O)c1ccccc1C(F)(F)F)NCc1ccc2c(c1)OCO2` was run?
**A.** -3.26 (active)

**Q.** How did the B-score turn out when `CCCCN1C(=S)NC[C@@H]1C(C)CC` (stereo partly drawn) was run?
**A.** -0.761 (inactive)

**Q.** Which B-score does the source give for `O=C(Nc1ccccc1F)c1cc(S(=O)(=O)N2CCCCC2)cs1` here?
**A.** 0.695 (inactive)

**Q.** For `Cc1ccc(S(=O)(=O)C(C#N)c2nc3ccccc3nc2N2CCCC2)cc1C` (stereo not drawn), which B-score is on record?
**A.** 1.69 (inactive)
